“And” between values parts separate entries of the source, which are not always exact repeats. Equal entries are not always repeated. Screen size: about 5,500 compounds; about 2,000 (36%) were called active. About 18% were inconclusive and are not listed. Rule as the data show it: active = normalized growth mostly below about 0.91 (no sharp cut-off); inconclusive = no clear call, values can overlap the other calls; inactive = mostly above about 0.92. Some of the results follow.
Assay: chemical genetic growth profiling, strain panel (AID 1159580);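 also: tested at 20 µM; growth read once vehicle control cultures reached saturation at 30 °C; 1 = growth at the plate median or of vehicle wells; lower values mean less growth of the strain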
Details: S. cerevisiae deletion strains, growth OD

Measured: normalized growth

CC(C)[C@@H]1CC[C@@H](C)CC1=O
inactive: locus YAL013W, strain DEP1, stronger effect = lower value 1.01 | locus YAL021C, strain ccr4, stronger effect = lower value 0.945 | locus YAL026C, strain drs2, stronger effect = lower value 1.01 | locus YAL030W, strain snc1, stronger effect = lower value 0.998 | locus YBL061C, strain skt5, stronger effect = lower value 0.993 | locus YBR009C, strain hhf1, stronger effect = lower value 0.981 | locus YBR021W, strain FUR4, stronger effect = lower value 0.98 | locus YBR023C, strain chs3, stronger effect = lower value 0.993 | locus YBR171W, strain sec66, stronger effect = lower value 0.986 | locus YBR229C, strain ROT2, stronger effect = lower value 1.01 | locus YBR231C, strain swc5, stronger effect = lower value 0.988 | locus YBR279W, strain paf1, stronger effect = lower value 0.994 | locus YCL011C, strain gbp2, stronger effect = lower value 0.967 | locus YCL016C, strain dcc1, stronger effect = lower value 0.978 | locus YCL029C, strain bik1, stronger effect = lower value 1.01 | locus YCL061C, strain MRC1, stronger effect = lower value 0.997 | locus YCL069W, strain vba3, stronger effect = lower value 0.99 | locus YCR088W, strain abp1, stronger effect = lower value 0.997 | locus YDL005C, strain med2, stronger effect = lower value 0.998 | locus YDL035C, strain GPR1, stronger effect = lower value 1.02 | locus YDL040C, strain nat1, stronger effect = lower value 1 | locus YDL074C, strain BRE1, stronger effect = lower value 1.02 | locus YDL101C, strain DUN1, stronger effect = lower value 1.02 | locus YDL134C, strain PPH21, stronger effect = lower value 1.02 | locus YDL185W, strain tfp1, stronger effect = lower value 1.01 | locus YDL192W, strain arf1, stronger effect = lower value 1.02 | locus YDR001C, strain nth1, stronger effect = lower value 1.01 | locus YDR069C, strain doa4, stronger effect = lower value 1.01 | locus YDR101C, strain arx1, stronger effect = lower value 1.01 | locus YDR137W, strain rgp1, stronger effect = lower value 1 | locus YDR150W, strain NUM1, stronger effect = lower value 1.02 | locus YDR159W, strain sac3, stronger effect = lower value 0.996 | locus YDR162C, strain NBP2, stronger effect = lower value 1.04 | locus YDR195W, strain ref2 0.976 | locus YDR297W, strain sur2, stronger effect = lower value 0.987 | locus YDR318W, strain mcm21, stronger effect = lower value 0.998 | locus YDR334W, strain swr1, stronger effect = lower value 0.993 | locus YDR335W, strain msn5, stronger effect = lower value 0.987 | locus YDR388W, stronger effect = lower value 1 | locus YDR392W, strain spt3, stronger effect = lower value 0.963 | locus YDR502C, strain sam2, stronger effect = lower value 1.01 | locus YEL003W, strain gim4, stronger effect = lower value 0.995 | locus YEL037C, strain rad23, stronger effect = lower value 0.982 | locus YEL061C, strain CIN8 (second series), stronger effect = lower value 0.989 | locus YEL061C, strain CIN8, stronger effect = lower value 1 | locus YER015W, strain faa2, stronger effect = lower value 0.984 | locus YER016W, strain bim1, stronger effect = lower value 0.991 | locus YER110C, stronger effect = lower value 1.01 | locus YER111C, strain swi4, stronger effect = lower value 1 | locus YER155C, strain BEM2 (second series), stronger effect = lower value 0.99 | locus YER155C, strain BEM2, stronger effect = lower value 0.998 | locus YER167W, strain BCK2, stronger effect = lower value 1.02 | locus YFR010W, strain ubp6, stronger effect = lower value 0.996 | locus YGL078C, strain dbp3, stronger effect = lower value 1 | locus YGL086W, strain mad1, stronger effect = lower value 1.01 | locus YGL167C, strain pmr1, stronger effect = lower value 0.992 | locus YGL173C, strain kem1, stronger effect = lower value 0.999 | locus YGL227W, strain vid30, stronger effect = lower value 1 | locus YGL240W, strain doc1, stronger effect = lower value 1 | locus YGL248W, strain PDE1, stronger effect = lower value 1.02 | locus YGL253W, strain hxk2, stronger effect = lower value 0.992 | locus YGR078C, strain PAC10, stronger effect = lower value 1.02 | locus YGR135W, strain pre9, stronger effect = lower value 1.01 | locus YGR229C, strain SMI1, stronger effect = lower value 1.05 | locus YGR252W, strain gcn5, stronger effect = lower value 1.03 | locus YHR013C, strain ard1, stronger effect = lower value 0.979 | locus YHR027C, strain rpn1, stronger effect = lower value 1 | locus YHR030C, strain SLT2, stronger effect = lower value 1.01 and 0.977 | locus YHR079C, strain IRE1 (second series), stronger effect = lower value 0.995 | locus YHR079C, strain IRE1, stronger effect = lower value 0.976 | locus YHR094C, strain hxt1, stronger effect = lower value 1.02 | locus YHR129C, strain ARP1, stronger effect = lower value 1.01 | locus YHR142W, strain chs7, stronger effect = lower value 0.968 | locus YHR200W, strain rpn10, stronger effect = lower value 1.01 | locus YIL066C, strain RNR3, stronger effect = lower value 1.04 | locus YIL073C, strain SPO22, stronger effect = lower value 1.06 | locus YIL125W, strain kgd1, stronger effect = lower value 1.02 | locus YIR030C, strain dcg1, stronger effect = lower value 1.01 | locus YJL092W, strain hpr5, stronger effect = lower value 0.989 | locus YJL095W, strain BCK1 (second series), stronger effect = lower value 0.978 | locus YJL095W, strain BCK1, stronger effect = lower value 1.06 and 0.982 | locus YJL115W, strain asf1, stronger effect = lower value 0.991 | locus YJL129C, strain trk1, stronger effect = lower value 1.01 | locus YJL134W, strain LCB3, stronger effect = lower value 1.01 | locus YJL154C, strain vps35, stronger effect = lower value 0.989 | locus YJL164C, strain tpk1, stronger effect = lower value 0.961 | locus YJL166W, strain qcr8, stronger effect = lower value 0.995 | locus YJL168C, strain set2, stronger effect = lower value 0.996 | locus YJL187C, strain SWE1 (second series), stronger effect = lower value 1.03 | locus YJL187C, strain SWE1, stronger effect = lower value 0.99 | locus YJR043C, strain POL32, stronger effect = lower value 1.02

Reference: PubChem BioAssay AID1159580 (chemical genetic matrix, 2015)
